Activity calls are given as the source filed them. Cut-off read from the data, not from the text of the source: active = parasite load remaining mostly below about 12% (no sharp cut-off); inactive = mostly above about 10%.
Assay: liver-stage malaria parasite growth inhibition, primary screen, cell-based, HepG2, luciferase luminescence, HepG2 viability (AID 624349);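 note: 100% = mean of DMSO negative control wells on the same plate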
Conditions: P. berghei liver stage in HepG2, luciferase luminescence, concentration not given here; parasite load remaining: stronger effect = lower value; viability: measured here: HepG2 viability without parasites

Structure (SMILES) | parasite load remaining | viability
O=C1NC(=O)C(c2cn(CCCO)c3ncccc23)=C1c1cnccn1 | 39.6% (inactive) | 97.4%
O=C1Nc2ccccc2/C1=C\c1c(Cl)[nH]c2ccccc12 | 35% (inactive) | 118%
O=C(O)/C=C/c1cc(Br)c(Br)c(Br)c1Br | 36.5% (inactive) | 98.8%
COc1ccc2c(c1)c1c3c(c4c5ccccc5n(C)c4c1n2CC(O)CN(C)C)C(=O)NC3=O (configuration not stated) | 65.8% (inactive) | 144%
CC(C)n1cnc2c(Nc3cccc(Cl)c3)nc(NCCO)nc21 | 37.9% (inactive) | 90.9%
NS(=O)(=O)c1ccc(N=Nc2c(O)[nH]c3ccc(Br)cc23)cc1 | 34% (inactive) | 161%
